According to PMC7862700, “An all-to-all approach to the identification of sequence-specific readers for epigenetic DNA modifications on cytosine”:

Key:
Experiment in all cases: DAPPL (digital affinity profiling via proximity ligation, sequencing); 10 mM Tris-HCl pH 7.5, 50 mM NaCl, 1 mM DTT, 4% glycerol, room temperature, 30 min; GST-TFs on glutathione beads, 16-mer random dsDNA library, 0.1% formaldehyde crosslink after washing; high values mean tight binding
Conditions in all cases: protein: recombinant; tags: N-terminal GST; dsDNA, one strand shown
[1] = biological target: T1, FLI1 (Homo sapiens, UniProt Q01543 1-452)
T1 sequence: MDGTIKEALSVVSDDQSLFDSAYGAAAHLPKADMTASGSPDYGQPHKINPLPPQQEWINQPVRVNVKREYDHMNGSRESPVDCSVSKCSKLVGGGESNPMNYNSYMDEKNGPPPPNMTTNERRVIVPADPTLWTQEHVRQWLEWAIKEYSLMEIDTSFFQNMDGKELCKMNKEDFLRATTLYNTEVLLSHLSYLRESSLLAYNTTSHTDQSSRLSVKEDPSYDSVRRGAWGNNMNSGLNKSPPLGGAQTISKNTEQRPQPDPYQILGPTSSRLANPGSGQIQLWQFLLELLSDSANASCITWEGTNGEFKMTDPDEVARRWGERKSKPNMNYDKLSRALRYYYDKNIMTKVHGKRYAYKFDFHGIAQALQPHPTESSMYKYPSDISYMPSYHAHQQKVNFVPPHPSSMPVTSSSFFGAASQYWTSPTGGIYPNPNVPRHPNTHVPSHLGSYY
Method in brief: (§1)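 Yeast served to express human transcription factors as GST fusions, which were then captured on glutathione beads and labelled with DNA barcodes. Pooled with a tag-only sample, they were incubated with 200 nmole of a 16-mer random double-stranded DNA library for 30 min at room temperature in Tris/NaCl/DTT/glycerol buffer, washed, crosslinked with 0.1% formaldehyde, ligated by proximity, amplified by PCR and sequenced. Dividing each hexamer's read frequency for a factor by its frequency for the tag-only sample gives the binding signal.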

[2] = biological target: T2, ELK1 (Homo sapiens, UniProt P19419 1-428)
T2 sequence: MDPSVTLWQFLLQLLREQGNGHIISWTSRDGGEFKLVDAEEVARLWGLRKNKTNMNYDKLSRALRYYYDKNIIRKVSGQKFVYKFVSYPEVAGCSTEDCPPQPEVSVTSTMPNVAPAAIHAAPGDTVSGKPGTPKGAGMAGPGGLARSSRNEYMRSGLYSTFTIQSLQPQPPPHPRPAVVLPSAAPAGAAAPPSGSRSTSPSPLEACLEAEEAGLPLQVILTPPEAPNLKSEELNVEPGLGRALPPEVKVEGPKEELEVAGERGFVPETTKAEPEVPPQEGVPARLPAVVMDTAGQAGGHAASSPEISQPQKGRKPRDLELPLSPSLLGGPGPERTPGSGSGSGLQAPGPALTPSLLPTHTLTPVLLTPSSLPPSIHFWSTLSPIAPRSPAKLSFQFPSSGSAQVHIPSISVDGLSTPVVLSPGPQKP
Method in brief: as §1

[3] = biological target: T3, GABPA (Homo sapiens, UniProt Q06546 1-454)
T3 sequence: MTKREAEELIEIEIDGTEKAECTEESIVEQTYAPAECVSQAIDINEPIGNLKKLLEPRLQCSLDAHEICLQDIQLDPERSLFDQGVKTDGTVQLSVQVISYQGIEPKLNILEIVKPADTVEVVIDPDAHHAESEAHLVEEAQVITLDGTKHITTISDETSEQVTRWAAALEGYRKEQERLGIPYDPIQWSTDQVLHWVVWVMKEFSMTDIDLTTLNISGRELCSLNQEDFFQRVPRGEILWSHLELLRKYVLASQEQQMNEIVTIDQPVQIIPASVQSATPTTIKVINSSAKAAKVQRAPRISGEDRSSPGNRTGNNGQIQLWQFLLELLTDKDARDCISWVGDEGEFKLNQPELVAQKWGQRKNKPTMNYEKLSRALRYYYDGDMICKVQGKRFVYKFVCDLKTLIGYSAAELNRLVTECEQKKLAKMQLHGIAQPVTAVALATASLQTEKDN
Method in brief: as §1

[4] = biological target: T4, ERG (Homo sapiens, UniProt P11308 1-479)
T4 sequence: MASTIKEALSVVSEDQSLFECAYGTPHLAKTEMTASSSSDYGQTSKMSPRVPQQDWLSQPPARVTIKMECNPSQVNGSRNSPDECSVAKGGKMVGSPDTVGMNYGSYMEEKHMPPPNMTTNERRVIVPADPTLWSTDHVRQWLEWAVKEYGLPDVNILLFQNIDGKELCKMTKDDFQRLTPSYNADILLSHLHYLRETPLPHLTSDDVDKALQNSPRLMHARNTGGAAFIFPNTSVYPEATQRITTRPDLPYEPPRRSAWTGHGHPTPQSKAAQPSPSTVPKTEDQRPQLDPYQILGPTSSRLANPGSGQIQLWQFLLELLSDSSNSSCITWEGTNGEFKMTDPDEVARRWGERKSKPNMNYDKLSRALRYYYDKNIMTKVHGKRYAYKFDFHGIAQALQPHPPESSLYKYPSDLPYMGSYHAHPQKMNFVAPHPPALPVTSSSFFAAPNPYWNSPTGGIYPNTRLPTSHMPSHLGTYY
Method in brief: as §1

[5] = biological target: ELF1 (Homo sapiens, UniProt P32519 1-619)
Method in brief: as §1

[6] = biological target: T5, EHF (Homo sapiens, UniProt Q9NZC4 1-300)
T5 sequence: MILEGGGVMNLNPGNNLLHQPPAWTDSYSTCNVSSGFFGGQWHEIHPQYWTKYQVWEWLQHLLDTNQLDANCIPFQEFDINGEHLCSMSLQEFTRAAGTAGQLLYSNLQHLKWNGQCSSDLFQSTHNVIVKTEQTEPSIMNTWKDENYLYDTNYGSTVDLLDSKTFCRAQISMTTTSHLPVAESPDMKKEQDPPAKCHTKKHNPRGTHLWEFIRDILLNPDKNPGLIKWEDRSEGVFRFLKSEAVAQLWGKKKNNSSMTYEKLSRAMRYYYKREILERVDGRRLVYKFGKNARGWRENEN
Method in brief: as §1

[7] = biological target: SPI1 (Homo sapiens, UniProt P17947 1-270)
Method in brief: as §1

[8] = biological target: SPIB (Homo sapiens, UniProt Q01892 1-262)
Method in brief: as §1

[9] = biological target: T6, ELK3 (Homo sapiens, UniProt P41970 1-407)
T6 sequence: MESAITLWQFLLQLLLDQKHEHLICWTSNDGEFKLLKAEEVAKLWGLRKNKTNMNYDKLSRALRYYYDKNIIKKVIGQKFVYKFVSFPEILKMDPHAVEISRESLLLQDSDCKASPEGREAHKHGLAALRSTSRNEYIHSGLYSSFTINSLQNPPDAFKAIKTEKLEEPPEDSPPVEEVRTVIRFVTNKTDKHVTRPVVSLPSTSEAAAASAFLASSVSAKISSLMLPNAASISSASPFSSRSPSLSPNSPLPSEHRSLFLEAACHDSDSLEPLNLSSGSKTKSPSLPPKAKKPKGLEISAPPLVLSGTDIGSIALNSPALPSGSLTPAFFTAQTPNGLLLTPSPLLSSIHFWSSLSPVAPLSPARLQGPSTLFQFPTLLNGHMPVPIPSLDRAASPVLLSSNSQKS
Method in brief: as §1

[10] = biological target: T7, FEV (Homo sapiens, UniProt Q99581 1-238)
T7 sequence: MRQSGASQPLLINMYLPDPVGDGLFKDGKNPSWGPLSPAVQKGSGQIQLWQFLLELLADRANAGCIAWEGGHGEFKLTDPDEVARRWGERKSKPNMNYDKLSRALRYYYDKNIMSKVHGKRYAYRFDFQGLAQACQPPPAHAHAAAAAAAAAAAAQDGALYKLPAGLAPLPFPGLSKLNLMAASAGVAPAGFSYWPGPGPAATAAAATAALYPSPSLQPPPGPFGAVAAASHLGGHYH
Method in brief: as §1

[11] = biological target: ETV5 (Homo sapiens, UniProt P41161 1-510)
Method in brief: as §1

[12] = biological target: T8, SPIC (Homo sapiens, UniProt Q8N5J4 1-248)
T8 sequence: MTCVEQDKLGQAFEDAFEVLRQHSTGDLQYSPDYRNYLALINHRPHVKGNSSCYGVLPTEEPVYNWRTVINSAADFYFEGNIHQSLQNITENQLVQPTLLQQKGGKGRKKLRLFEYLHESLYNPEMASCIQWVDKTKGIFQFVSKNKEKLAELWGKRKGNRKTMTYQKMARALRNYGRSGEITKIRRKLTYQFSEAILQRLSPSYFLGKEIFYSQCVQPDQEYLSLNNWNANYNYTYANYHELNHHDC
Method in brief: as §1

[13] = biological target: ELF4 (Homo sapiens, UniProt Q99607 1-663)
Method in brief: as §1

[14] = biological target: T9, ELK4 (Homo sapiens, UniProt P28324-2 1-405)
T9 sequence: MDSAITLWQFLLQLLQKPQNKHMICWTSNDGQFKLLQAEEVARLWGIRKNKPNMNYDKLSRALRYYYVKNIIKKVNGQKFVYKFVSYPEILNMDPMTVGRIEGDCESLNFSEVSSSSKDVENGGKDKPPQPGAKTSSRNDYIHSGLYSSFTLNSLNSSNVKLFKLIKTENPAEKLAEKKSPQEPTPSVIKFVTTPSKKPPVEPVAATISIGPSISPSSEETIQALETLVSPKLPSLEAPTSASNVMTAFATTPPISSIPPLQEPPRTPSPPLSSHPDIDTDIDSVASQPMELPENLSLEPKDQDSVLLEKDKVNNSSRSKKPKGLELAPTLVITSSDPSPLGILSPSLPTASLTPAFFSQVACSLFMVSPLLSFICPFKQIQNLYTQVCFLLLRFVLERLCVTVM
Method in brief: as §1

[15] = biological target: T10, ETV2 (Homo sapiens, UniProt O00321 1-342)
T10 sequence: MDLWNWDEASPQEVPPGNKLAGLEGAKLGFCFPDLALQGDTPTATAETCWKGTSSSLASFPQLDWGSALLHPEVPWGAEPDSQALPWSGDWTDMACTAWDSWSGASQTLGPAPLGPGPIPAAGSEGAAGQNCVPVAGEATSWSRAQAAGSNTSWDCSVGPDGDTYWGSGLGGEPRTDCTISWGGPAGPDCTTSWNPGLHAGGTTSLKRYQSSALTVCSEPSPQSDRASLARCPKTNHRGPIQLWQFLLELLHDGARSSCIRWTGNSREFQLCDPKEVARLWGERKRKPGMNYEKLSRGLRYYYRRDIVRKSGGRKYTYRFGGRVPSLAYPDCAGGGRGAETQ
Method in brief: as §1

[16] = biological target: T11, ELF3 (Homo sapiens, UniProt P78545 1-371)
T11 sequence: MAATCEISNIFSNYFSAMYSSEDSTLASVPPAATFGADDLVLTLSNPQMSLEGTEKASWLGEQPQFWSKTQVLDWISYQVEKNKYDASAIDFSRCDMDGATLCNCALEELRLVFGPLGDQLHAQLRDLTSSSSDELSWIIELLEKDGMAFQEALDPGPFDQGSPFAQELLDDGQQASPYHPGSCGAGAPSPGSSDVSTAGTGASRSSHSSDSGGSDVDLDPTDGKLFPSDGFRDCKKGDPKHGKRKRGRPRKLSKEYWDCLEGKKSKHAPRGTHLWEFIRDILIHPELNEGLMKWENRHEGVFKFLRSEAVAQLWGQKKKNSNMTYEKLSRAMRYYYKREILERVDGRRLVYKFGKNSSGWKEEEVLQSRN
Method in brief: as §1

[17] = biological target: ETV1 (Homo sapiens, UniProt P50549 1-477)
Method in brief: as §1

ELF1, sequence (P32519 whole entry): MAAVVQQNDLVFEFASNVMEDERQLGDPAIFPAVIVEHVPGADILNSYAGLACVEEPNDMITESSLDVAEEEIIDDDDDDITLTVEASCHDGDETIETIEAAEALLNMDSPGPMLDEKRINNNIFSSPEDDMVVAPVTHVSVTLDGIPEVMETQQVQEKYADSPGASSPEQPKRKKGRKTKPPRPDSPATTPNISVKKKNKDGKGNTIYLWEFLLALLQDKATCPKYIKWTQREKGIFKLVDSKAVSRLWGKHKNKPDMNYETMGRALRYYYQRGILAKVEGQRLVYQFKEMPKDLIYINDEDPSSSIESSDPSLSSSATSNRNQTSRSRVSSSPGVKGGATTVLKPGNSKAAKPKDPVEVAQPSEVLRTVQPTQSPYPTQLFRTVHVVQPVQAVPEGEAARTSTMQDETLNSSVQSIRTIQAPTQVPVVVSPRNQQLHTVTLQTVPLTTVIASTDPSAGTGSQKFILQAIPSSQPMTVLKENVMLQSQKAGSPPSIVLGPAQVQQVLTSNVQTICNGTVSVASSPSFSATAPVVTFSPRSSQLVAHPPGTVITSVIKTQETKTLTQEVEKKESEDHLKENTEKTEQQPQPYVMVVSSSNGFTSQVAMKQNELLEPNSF
ETV5, sequence (P41161 whole entry): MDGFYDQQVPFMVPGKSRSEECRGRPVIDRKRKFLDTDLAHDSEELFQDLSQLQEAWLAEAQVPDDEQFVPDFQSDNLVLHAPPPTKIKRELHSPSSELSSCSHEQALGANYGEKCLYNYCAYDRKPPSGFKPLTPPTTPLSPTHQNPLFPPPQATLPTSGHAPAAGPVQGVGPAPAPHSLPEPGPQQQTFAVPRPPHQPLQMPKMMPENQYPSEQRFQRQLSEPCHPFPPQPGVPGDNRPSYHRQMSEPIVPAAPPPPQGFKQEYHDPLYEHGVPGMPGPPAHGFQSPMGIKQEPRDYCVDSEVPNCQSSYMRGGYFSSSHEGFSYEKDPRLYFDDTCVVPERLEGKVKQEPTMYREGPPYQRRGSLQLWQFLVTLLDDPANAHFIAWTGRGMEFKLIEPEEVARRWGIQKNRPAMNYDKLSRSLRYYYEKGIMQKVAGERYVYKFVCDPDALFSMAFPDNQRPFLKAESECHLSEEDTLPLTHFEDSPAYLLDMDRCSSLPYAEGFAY
ELF4, sequence (Q99607 whole entry): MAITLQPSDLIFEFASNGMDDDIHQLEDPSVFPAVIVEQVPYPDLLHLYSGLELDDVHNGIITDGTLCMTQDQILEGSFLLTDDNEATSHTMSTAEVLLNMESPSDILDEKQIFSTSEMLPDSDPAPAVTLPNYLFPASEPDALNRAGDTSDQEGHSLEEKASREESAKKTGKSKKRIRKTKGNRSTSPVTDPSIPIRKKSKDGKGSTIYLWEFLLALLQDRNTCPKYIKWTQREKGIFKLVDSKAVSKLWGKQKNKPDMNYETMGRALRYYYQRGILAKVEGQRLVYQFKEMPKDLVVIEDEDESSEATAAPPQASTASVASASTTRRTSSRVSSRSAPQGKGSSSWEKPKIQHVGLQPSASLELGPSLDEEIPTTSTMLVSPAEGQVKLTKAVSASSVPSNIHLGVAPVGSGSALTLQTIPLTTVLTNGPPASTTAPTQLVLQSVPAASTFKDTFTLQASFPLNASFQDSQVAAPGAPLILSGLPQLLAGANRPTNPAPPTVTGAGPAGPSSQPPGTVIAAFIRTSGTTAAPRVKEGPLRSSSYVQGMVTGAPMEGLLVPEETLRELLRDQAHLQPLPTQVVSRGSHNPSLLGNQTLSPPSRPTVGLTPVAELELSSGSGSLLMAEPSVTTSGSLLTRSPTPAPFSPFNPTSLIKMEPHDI
SPIB, sequence (Q01892 whole entry): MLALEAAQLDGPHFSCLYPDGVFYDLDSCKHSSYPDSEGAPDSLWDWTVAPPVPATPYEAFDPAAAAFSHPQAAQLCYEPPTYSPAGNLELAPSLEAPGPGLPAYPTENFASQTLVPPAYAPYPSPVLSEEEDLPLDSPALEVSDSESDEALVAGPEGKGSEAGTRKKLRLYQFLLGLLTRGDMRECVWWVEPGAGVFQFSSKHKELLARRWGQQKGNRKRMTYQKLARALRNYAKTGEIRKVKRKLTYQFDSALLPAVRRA
ETV1, sequence (P50549 whole entry): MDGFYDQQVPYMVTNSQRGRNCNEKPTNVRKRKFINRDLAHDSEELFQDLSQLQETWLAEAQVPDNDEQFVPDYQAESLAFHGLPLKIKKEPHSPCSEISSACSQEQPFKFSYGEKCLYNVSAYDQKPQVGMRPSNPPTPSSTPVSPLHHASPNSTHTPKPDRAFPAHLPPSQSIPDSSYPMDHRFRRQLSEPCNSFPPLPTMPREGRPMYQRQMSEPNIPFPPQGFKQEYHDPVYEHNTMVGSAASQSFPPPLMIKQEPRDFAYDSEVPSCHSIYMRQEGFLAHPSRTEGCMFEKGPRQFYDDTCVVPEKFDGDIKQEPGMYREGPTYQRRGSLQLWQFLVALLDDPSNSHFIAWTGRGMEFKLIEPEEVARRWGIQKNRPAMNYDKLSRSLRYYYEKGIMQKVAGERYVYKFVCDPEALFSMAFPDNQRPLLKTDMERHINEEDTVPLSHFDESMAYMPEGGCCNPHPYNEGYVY

Sequence	binding signal [1]	binding signal [2]	binding signal [3]	binding signal [4]	binding signal [5]	binding signal [6]	binding signal [7]	binding signal [8]	binding signal [9]	binding signal [10]	binding signal [11]	binding signal [12]	binding signal [13]	binding signal [14]	binding signal [15]	binding signal [16]	binding signal [17]
TGTCAC	1.15 fold enrichment (6-mer frequency, TF over GST control)	1.11 fold enrichment (6-mer frequency, TF over GST control)	1.22 fold enrichment (6-mer frequency, TF over GST control)	1.11 fold enrichment (6-mer frequency, TF over GST control)	1.23 fold enrichment (6-mer frequency, TF over GST control)	1.22 fold enrichment (6-mer frequency, TF over GST control)	1.21 fold enrichment (6-mer frequency, TF over GST control)	1.31 fold enrichment (6-mer frequency, TF over GST control)	1.2 fold enrichment (6-mer frequency, TF over GST control)	1.2 fold enrichment (6-mer frequency, TF over GST control)	1.15 fold enrichment (6-mer frequency, TF over GST control)	1.31 fold enrichment (6-mer frequency, TF over GST control)	1.22 fold enrichment (6-mer frequency, TF over GST control)	1.25 fold enrichment (6-mer frequency, TF over GST control)	1.24 fold enrichment (6-mer frequency, TF over GST control)	1.2 fold enrichment (6-mer frequency, TF over GST control)	1.18 fold enrichment (6-mer frequency, TF over GST control)
TGCATC	1.35 fold enrichment (6-mer frequency, TF over GST control)	1.42 fold enrichment (6-mer frequency, TF over GST control)	1.38 fold enrichment (6-mer frequency, TF over GST control)	1.43 fold enrichment (6-mer frequency, TF over GST control)	1.31 fold enrichment (6-mer frequency, TF over GST control)	1.33 fold enrichment (6-mer frequency, TF over GST control)	1.42 fold enrichment (6-mer frequency, TF over GST control)	1.35 fold enrichment (6-mer frequency, TF over GST control)	1.44 fold enrichment (6-mer frequency, TF over GST control)	1.33 fold enrichment (6-mer frequency, TF over GST control)	1.39 fold enrichment (6-mer frequency, TF over GST control)	1.46 fold enrichment (6-mer frequency, TF over GST control)	1.31 fold enrichment (6-mer frequency, TF over GST control)	1.22 fold enrichment (6-mer frequency, TF over GST control)	1.33 fold enrichment (6-mer frequency, TF over GST control)	1.3 fold enrichment (6-mer frequency, TF over GST control)	1.4 fold enrichment (6-mer frequency, TF over GST control)
